The values below come from PubChem BioAssay AID1903 (Southern Research Specialized Biocontainment Screening …, 2009).

By inhibition is commonly meant the change of the read-out against control, counted positive when it falls.

“And” between values parts separate entries of the source, which are not always exact repeats. Equal values may be shown once. Screen size: about 310,000 compounds; about 1,200 (0.39%) were called active. These entries were drawn from the full list. Potency and affinity values are given separately. Values without a mark were called inactive. No rule for the calls is given here.

Sequence of Large T antigen (Simian virus 40) (P03070 whole entry, looked up): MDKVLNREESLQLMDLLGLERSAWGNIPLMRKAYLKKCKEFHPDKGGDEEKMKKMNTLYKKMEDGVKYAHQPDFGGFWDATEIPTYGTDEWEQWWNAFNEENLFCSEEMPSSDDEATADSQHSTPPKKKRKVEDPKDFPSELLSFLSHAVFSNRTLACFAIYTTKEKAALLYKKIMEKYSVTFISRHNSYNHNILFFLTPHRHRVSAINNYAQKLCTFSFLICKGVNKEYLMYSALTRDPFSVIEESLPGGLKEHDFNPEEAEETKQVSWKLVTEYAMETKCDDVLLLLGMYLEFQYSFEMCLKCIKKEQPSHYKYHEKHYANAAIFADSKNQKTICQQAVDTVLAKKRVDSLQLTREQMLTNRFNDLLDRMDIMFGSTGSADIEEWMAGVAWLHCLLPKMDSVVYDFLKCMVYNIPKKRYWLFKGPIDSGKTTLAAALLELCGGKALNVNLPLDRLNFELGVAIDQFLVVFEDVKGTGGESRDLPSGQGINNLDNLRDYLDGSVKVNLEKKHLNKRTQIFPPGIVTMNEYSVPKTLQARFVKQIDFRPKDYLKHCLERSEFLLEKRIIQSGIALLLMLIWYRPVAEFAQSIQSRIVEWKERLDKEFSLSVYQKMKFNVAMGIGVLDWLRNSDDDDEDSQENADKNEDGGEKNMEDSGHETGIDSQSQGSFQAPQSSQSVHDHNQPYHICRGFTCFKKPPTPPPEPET

The assay concerns the target Large T antigen (Simian virus 40) (UniProt P03070). Nature of the assay: SV40 large T antigen inhibitors, biochemical (AID 1903). The following applies: SV40 large T antigen ATPase/helicase inhibition assay; at 20 µM; hits give high values.
Consider `O=C(CCSc1ccc(Cl)cc1)N1CCN(c2ncccn2)CC1`, for which the inhibition is 0.35%. The figure for `CCn1cc(CN2CCC(C(=O)Nc3ccc(Oc4ccccc4F)cc3)CC2)c(C)n1` is 10.4%. `CCCC(=O)Oc1ccc2c(C)cc(=O)oc2c1`: the inhibition is 18.6%.

Regarding `COc1ccc2c(COC(=O)CCS(=O)(=O)c3ccc(C)cc3)cc(=O)oc2c1`, the inhibition was 6.52%. Take `COc1cc(C(C)=O)ccc1OCC(O)CN1CCN(c2c(C)cccc2C)CC1` (stereo not drawn): the inhibition is -5.73%. In the case of `OCCOc1ccc(C2=NCCO2)cc1`, the inhibition was -2.82%.

Turning to `CCN1CCN(CC(=O)Nc2ccc3c(c2)OCO3)C(=O)C1=O`, the inhibition is 3.32%. To `COc1ccc(Nc2cc3n(c(=O)n2)CCc2cc(OC)c(OC)cc2-3)cc1` belongs 10.4%; to `CCN(CC)c1ccc(Nc2cc3n(c(=O)n2)CCc2cc(OC)c(OC)cc2-3)cc1`, 31.5%. To `CCOc1ccc(N2C(=O)/C(=C/c3ccccn3)SC2=S)cc1` belongs 9.29%. To `COc1ccc(N2CCN(C(=O)CCc3ccc(S(=O)(=O)NC(C)C)cc3)CC2)cc1` belongs 11.6%. For the compound `CC(C)CC(=O)Nc1ccnn1C1CCN(C(=O)c2ccc(F)cc2Cl)CC1`, the inhibition was 0.42%.

For `O=C(NNC(=O)c1ccco1)c1ccc(NS(=O)(=O)c2cccs2)cc1`, the inhibition was 9.88%. The figure for `COc1ccc(NC(=O)c2sc(SC)nc2N)cc1` is 3.33%; for `COc1ccc(NC(=O)c2sc(SCc3ccccc3)nc2N)cc1` it is 1.41%. Regarding `CC(=O)Nc1ccc2nc(CN3CCN(CC=C(C)C)C(CCO)C3)ccc2c1` (stereo not drawn), the inhibition was 5.4%.

For the compound `COc1ccc(C(=O)NNC(=O)C(=O)NC(C)c2ccccc2)cc1OC` (stereo not drawn), the inhibition is -0.06%. On to `O=C(O)c1ccc2c(c1)C(c1ccccc1)OC2=O` (stereo not drawn), for which the inhibition was 11%.

On to `COc1ccccc1CC(=O)Nc1ccc(-c2nnc(-c3ccco3)o2)cc1`, for which the inhibition was 5.22%. The figure for `CCOc1ccc(CCNC(=O)c2cccc(S(=O)(=O)N3CCCC3)c2)cc1OCC` is 2.19%. Take `COc1ccc2c(c1)oc(=O)c1ccccc12`: the inhibition is 2.39%. To `O=c1cc(O)c2ccc(O)cc2o1` belongs 4.04%. To `Cc1cc(=O)oc2cc(O)ccc12` belongs 17.8%; to `COc1ccc2c(c1)c(=O)oc1cc(O)ccc12`, 10.3%; to `Clc1ccccc1N1CCN(Cc2c[nH]c3ccccc23)CC1`, 1.73%. Consider `O=C(Cn1nnc(-c2ccccc2)n1)Nc1ccccc1N1CCOCC1`, for which the inhibition is -3.12%. For `C[N+]1=C(/C=C/Nc2ccccc2Cl)C(C)(C)c2ccccc21`, the inhibition is 21.8%. For `COC(=O)c1ccc2c(c1)C(C)(C)C(/C=C/c1ccccc1O)=[N+]2C`, the inhibition was 21.7%.

For the compound `O=C(NC1CCCCC1)c1sc(=S)n2c1[nH]c(=O)c1ccccc12`, the inhibition is 6.27%. As to `O=C(NCc1ccco1)c1sc(=S)n2c1[nH]c(=O)c1ccccc12`, the inhibition is 23.2%. The figure for `Cc1ccc(N(C(=O)c2csnn2)C(C(=O)NC2CCCCC2)c2ccccn2)cc1C` (stereo not drawn) is 4.41%. The figure for `CCCCC[n+]1cccc2c3ccccc3ccc21` is 5.51%; for `CCCCCCCCCC[n+]1cccc2c3ccccc3ccc21` it is 23.8%.

Consider `[O-][n+]1c2ccccc2cc2ccccc21`, for which the inhibition is 3.6%.

In the case of `Cc1ccc2ccccc2[n+]1CCCS(=O)(=O)[O-]`, the inhibition is 5.88%.

In the case of `CN(C)C(=O)c1ccc(-c2nnc(NCc3ccccc3)c3ccccc23)cc1`, the inhibition is 17.7%. The figure for `CCOC(=O)c1c(S(=O)(=O)NCC(=O)Nc2ccc(F)cc2)c(C)n(C)c1C` is 2.6%; for `CCOc1ccccc1NC(=O)Cn1c(=O)c(OCC)nc2cnccc21` it is 13.5%; for `COc1ccc(C2CC(=O)N3CN(c4ccccc4F)CSC3=C2C#N)cc1OC` (stereo not drawn) it is 51.3%. As for `COc1ccc2ccccc2c1C1CC(=O)N2CN(C)CSC2=C1C#N` (stereo not drawn), the inhibition was 28.9%.

For the compound `CN1CSC2=C(C#N)C(c3cccc(OCc4ccccc4)c3)CC(=O)N2C1` (stereo not drawn), the inhibition is 43.1%. To `COc1ccc(Br)cc1C1CC(=O)N2CN(Cc3ccccc3)CSC2=C1C#N` (stereo not drawn) belongs 35% and 18.8%; to `Cc1cccc(C(=O)N2CC3(C)CC2CC(C)(C)C3)c1` (stereo not drawn), 3.07%; to `O=C(c1cccc([N+](=O)[O-])c1)c1ccc2c(c1)OCCOCCOCCOCCO2`, 7.91%. The figure for `Cc1cccc(N2CCN(C(=O)CCCn3c(=O)c4cccn4c4cccnc43)CC2)c1C` is 9.66%; for `CCN1CCN(C(=O)C2=CC(c3ccc(C)cc3)=NS(=O)(=O)N2C)CC1` it is 16.5%. For `CCN1C(=O)N[C@@H](CCc2ccccc2)[C@@H](C(=O)OC)[C@H]1C`, the inhibition was 23.2%. Turning to `COc1cccc(NC(=O)CSCC(=O)Nc2ccccc2)c1`, the inhibition is 13.8%. The figure for `O=C(CN1CCCCC1)Nc1ccc(N2CCCCCC2)cc1` is 31.6%. For the compound `CCC(=O)Nc1ccc(N2CCCCC2)cc1`, the inhibition was 34.9%. The figure for `CC(=O)Nc1ccc(N2CCN(C(C)=O)CC2)cc1` is 27.6%; for `CC(=O)Nc1ccc(N2CCCC2)cc1` it is 0.723%; for `CNC(=O)C12CC3CC(CC(Cl)(C3)C1)C2` it is 11.2%. As to `O=C(CC(C(=O)O)c1cccc(Br)c1)c1ccc(Cl)cc1` (stereo not drawn), the inhibition is 9.51%. The figure for `Nc1cccc2cnccc12` is 3.43%; for `N#Cc1cccc2cnccc12` it is 7.69%. The figure for `O=C(CSc1ccc(-c2ccccc2)nn1)c1cccs1` is 3.38%; for `Cc1nonc1OCCNCc1c(C(=O)N(C)C)nc2ccc(Cl)cn12` it is 6.84%; for `S=c1[nH]nc(-c2ccc(Cl)cc2)n1/N=C/c1ccco1` it is 35.9%. As to `O=C1OC(c2ccc(Cl)cc2)=N/C1=C\C=C\c1ccco1`, the inhibition is 58.1%. Regarding `C(/C=C/c1ccco1)=N/N1CCN(c2ccccc2)CC1`, the inhibition was 7.94%. In the case of `Cc1ccc(N/N=C/C=C/c2ccco2)cc1`, the inhibition is 12.9%. To `C(=C\c1ccco1)/C=N/n1cnnc1` belongs 21.7%; to `S=c1[nH]nc(-c2ccncc2)n1/N=C/C=C/c1ccco1`, 28.8%. To `Cc1ccccc1-n1nc2c(c1NC(=O)c1ccc3c(c1)OCO3)CS(=O)(=O)C2` belongs 5.82%; to `CC(=O)Nc1ccc(N(C(=O)c2ccccn2)C(C(=O)NC2CCCCC2)c2ccc(F)cc2)cc1` (stereo not drawn), 5.17%; to `Cc1ccc2[nH]c(=O)c(C(c3nnnn3C(C)(C)C)N(Cc3ccco3)CC3CCCO3)cc2c1` (stereo not drawn), 9.73%. The figure for `Cc1occc1C(=O)Nc1sc2c(c1C(N)=O)CCC(C(C)(C)C)C2` (stereo not drawn) is 16.6%; for `COc1cc(OC)c(N(C)S(=O)(=O)c2cccc(C(=O)OCc3c(C)noc3C)c2)cc1Cl` it is 5.27%. Regarding `Cc1ccc(N2C(=O)C3CCC(C)(C2=O)C3(C)C)cc1` (stereo not drawn), the inhibition was 1.07%.

With `O=C(Cn1cnc2ccccc2c1=O)Nc1nc2ccccc2s1`, the inhibition was 4.55%. To `Cc1nnsc1C(=O)N1CCCC(C(=O)c2ccc(C(F)(F)F)cc2)C1` (stereo not drawn) belongs -2.34%; to `Cc1cccc(OCC(=O)N2CCN(c3nnc(-c4ccccc4)c4ccccc34)CC2)c1`, 12.7%. Turning to `CCn1cc(C(=O)NCC(C)C)c(=O)c2cc(F)c(N3CCN(C)CC3)cc21`, the inhibition is 15.3%.

With `COc1cc(OC)cc(C(=O)NCC2CCCN(C(=O)c3csc(C(C)C)n3)C2)c1` (stereo not drawn), the inhibition was 12.6%. Regarding `Cc1ccc(COc2ccc(S(=O)(=O)N3CCCC3)cc2C(N)=O)cc1`, the inhibition was 4.61%. With `O=C(Nc1ccc(F)cc1)Oc1ccc[nH]c1=O`, the inhibition was 9.86%.

Consider `COc1ccccc1N1CCN(C(=O)/C=C/c2ccc(C)cc2)CC1`, for which the inhibition is 9.93%. To `CCc1ccc2[nH]c(=O)c(CN(CC3CCCO3)C(=S)NCc3ccco3)cc2c1` (stereo not drawn) belongs 10.7%; to `O=C(CSc1n[nH]c(=O)n1Cc1ccco1)Nc1ccccc1Cl`, 12.1%; to `N=c1n(CCO)c2ccccc2n1CCN1CCCCC1`, 6.21%. As to `COc1ccc(N2C(=O)c3ccccc3NC23CCCCC3)cc1`, the inhibition was -1.05%. To `COc1ccc(N2C(=O)c3ccccc3NC23CCCC3)cc1` belongs 5.28%; to `O=C(/C(=C(\[O-])c1ccccc1)[n+]1ccc2ccccc2c1)c1ccc([N+](=O)[O-])cc1`, 15%; to `O=[N+]([O-])c1cccc(S(=O)(=O)c2cccc([N+](=O)[O-])c2)c1`, 3.63%.

For `CCC(C)N(C(=O)CSc1nnc(-c2ccco2)n1C)C1CCS(=O)(=O)C1` (stereo not drawn), the inhibition was 13.2%. To `CCc1nc2nc(C)c(NS(=O)(=O)c3ccc(C)c(C)c3)c(=O)n2[nH]1` belongs 4.17%. Take `O=C(Oc1ccc(-c2nnco2)cc1)C1CCN(C(=O)c2ccc(F)cc2)CC1`: the inhibition was 5.55%. To `COC(=O)N/C(C)=C1/NC(=O)c2ccccc2C(c2ccccc2)N1` (stereo not drawn) belongs 6.67%.

For the compound `O=C(O)c1ccc2c(=O)n3c(nc2c1)/C(=C/c1ccc(Cl)c(Cl)c1)CC3`, the inhibition was 24.8%.

Take `COc1ccc(NC(=O)C(CCS(C)(=O)=O)N2C(=O)c3ccccc3C2=O)cc1` (stereo not drawn): the inhibition is 11.7%. With `CC(=O)c1ccc(OC(=O)C(CCS(C)(=O)=O)N2C(=O)c3ccccc3C2=O)cc1` (stereo not drawn), the inhibition is 3.15%.

For `CCOC(=O)N1CCN(C(=O)CC(C)S(=O)(=O)c2cc3c(cc2C)NC(=O)CO3)CC1` (stereo not drawn), the inhibition is 6.54%. Turning to `Cc1ccc(-n2c(SCC(=O)OC(C)C)nnc2-c2ccncc2)cc1`, the inhibition was 9.08%.

For the compound `Cc1cc(=O)c2ccccc2s1`, the inhibition was 23.3%. To `O=c1[nH]c2ccc(F)cc2[nH]c1=O` belongs 22.1%; to `O=C1Nc2ccc(F)cc2C12SCCS2`, -3.17%; to `O=c1[nH]c2ccccc2c2ccccc12`, 11.7%.
